High-throughput results (PubChem)
sEH inh = soluble epoxide hydrolase (human) inhibition | 91,000 tested, 0.34% active | AID 707 | inhibition, % at 2 µM | recombinant human sEH enzymatic activity assay; in the data active means inhibition above about 80%
Target sequence (P34913 whole entry, looked up): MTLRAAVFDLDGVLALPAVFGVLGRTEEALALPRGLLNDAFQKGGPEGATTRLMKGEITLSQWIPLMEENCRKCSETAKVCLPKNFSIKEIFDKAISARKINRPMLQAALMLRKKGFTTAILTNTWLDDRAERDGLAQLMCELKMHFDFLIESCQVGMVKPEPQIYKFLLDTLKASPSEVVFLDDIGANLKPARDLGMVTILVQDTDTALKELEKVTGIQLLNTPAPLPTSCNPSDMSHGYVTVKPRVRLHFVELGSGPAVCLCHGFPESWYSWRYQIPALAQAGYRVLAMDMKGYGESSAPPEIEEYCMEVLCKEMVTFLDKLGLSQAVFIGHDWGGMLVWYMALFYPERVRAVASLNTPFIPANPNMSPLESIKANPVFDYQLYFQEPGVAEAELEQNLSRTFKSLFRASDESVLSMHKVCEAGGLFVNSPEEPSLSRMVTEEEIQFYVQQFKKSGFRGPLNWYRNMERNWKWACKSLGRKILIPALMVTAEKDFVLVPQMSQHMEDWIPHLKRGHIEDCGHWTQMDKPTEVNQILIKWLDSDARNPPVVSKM
CYP2C19 activ = cytochrome P450 2C19 (human) activation; recombinant CYP2C19, luciferin-H EGE luminescence; stronger effect = higher value; 0 = fully inhibited enzyme, 1 = untreated enzyme; activation factor at 5 µM; 96,000 tested, under 10 active; AID 1025;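 active means activation factor of at least 2 at 5 µM in the primary screen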;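 further: 0 = wells with 2.5 mM tranylcypromine and 1 = vehicle-only wells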
CYP2C9 activ = activators of human CYP2C9; activation factor at 5 µM; 96,000 tested, 1.4% active; recombinant CYP2C9, luciferin-H conversion, luminescence; stronger effect = higher value; factor 1 = untreated enzyme, 0 = blocked; AID 1024;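 active means activation factor of 2 or more for CYP2C9 at a 5 µM dose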;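 further: 0 = sulfaphenazole-blocked wells and 1 = vehicle-only wells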
CYP2C19 inhib = blocks human cytochrome P450 2C19. P33261. CYP2C19 Supersomes, luciferin-H EGE luminescence, 30 min. inhibition, % at 5 µM. 96,000 tested, 21% active. AID 778;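 active means CYP2C19 inhibition above a set limit at 5 µM in the primary screen, cut at about 50% in these data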;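 further: plate controls were negative control wells for no effect and 2.5 mM tranylcypromine positive control for full effect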
CYP2C9 inhib = blocks human cytochrome P450 2C9; 96,000 tested, 20% active; inhibition, % at 5 µM; CYP2C9 Supersomes, luciferin-H conversion, luminescence; P11712; AID 777;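 active means blocking of liver enzyme CYP2C9 beyond about 50% at 5 µM, limit read from the data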
sEH activator = increases human soluble epoxide hydrolase activity | purified human sEH enzymatic activity, activator screen | activation, % at 2 µM | 91,000 tested, 0.04% active; in the data active means activation above about 37%
Numbers without * were called inactive; . = not tested or not shown. In the library only some 27% were active in any assay of this set; here they are far more common.

SMILES	sEH inh	CYP2C19 activ	CYP2C9 activ	CYP2C19 inhib	CYP2C9 inhib	sEH activator
COC(=O)c1cn(NC(=O)c2cc(OC)cc(OC)c2)c(=O)c2ccccc12	4.7	0.8	0.2	15.0	78.4*	-2.0
Cc1cc(C)c(S(=O)(=O)N2CCN(c3ccc([N+](=O)[O-])c(-n4nc(C)cc4C)c3)CC2)c(C)c1	1.6	0.8	0.4	18.4	60.2*	0.4
O=c1[nH]c2ccc(S(=O)(=O)Nc3ccc(-c4nnc5n4CCCCC5)cc3)cc2o1	-15.9	0.9	0.7	6.7	30.9	14.3
CCOC(=O)c1c(Nc2ccccc2N)cc(C)nc1C	16.8	0.3	0.9	71.9*	5.5	-16.7
CCOC(=O)Cn1cc(C(=O)c2ccco2)c2ccccc21	2.7	0.2	0.2	81.4*	84.5*	-2.3
O=C(Oc1ccc(Cl)cc1)c1ccc2nccnc2c1	-27.2	1	1	2.9	-4.4	28.8
O=C(Nc1cccc(NC(=O)c2cccs2)c1)c1ccco1	2.3	1.1	0.8	-10.1	19.5	1.3
COCCNC(=O)c1onc(CSc2ccc(C(C)C)cc2)c1C(=O)O	-1.5	0.7	0.3	33.7	66.4*	7.6
CCCCCCC(=O)N(O)C1CC(=O)N(c2ccc(Br)cc2)C1=O (stereo not drawn)	1.5	0.5	0.7	52.2*	31.7	-3.6
O=C(Nc1ccccc1N1CCN(c2ccccc2)CC1)C1CCCCC1	.	1	0.7	-0.6	25.7	.
O=C(CNCC1CCCCC1)Nc1ccccc1N1CCCCC1	0.1	0.3	0.5	73.9*	48.0	1.6
Cc1ccc(-c2nsc3c(N4CCC(C(N)=O)CC4)ncnc23)cc1	.	1	0.8	3.9	15.6	.
COc1cc2cc(CN(CCO)C(=O)c3cccs3)c(=O)[nH]c2cc1OC	6.1	1.1	1.1	-11.0	-8.0	-4.1
Cc1nnc(SCC(=O)Nc2sc3c(c2C#N)CCCCC3)n1N	-6.2	1	1	1.2	2.6	5.0
Cc1cccc(NC(=O)CC2C(=O)NCCN2C(=S)Nc2ccccc2)c1 (stereo not drawn)	-6.8	0.8	0.7	19.4	27.9	8.7
COc1ccc(NC(=O)C2=C(C)C(=O)OC23CCC(C)CC3)cc1Cl (stereo not drawn)	-8.3	0.7	0.8	31.7	21.7	5.3
O=C(CCn1c(=O)oc2ccccc21)N1CCc2ccccc21	.	1	1	-2.2	4.0	.
O=C(Nc1ccc(Cl)cc1)c1cc(S(=O)(=O)N2CCOCC2)cs1	54.2	0.9	0.7	7.6	34.8	-55.2
Cc1[nH]c(=O)[nH]c(=O)c1CSc1nnc(CCCCCNC(=O)OC(C)(C)C)o1	-15.1	1	1	2.1	-4.6	13.0
c1ccc2[nH]c(CSc3nnc(-c4ccncc4)o3)nc2c1	.	0.2	0.2	79.8*	81.0*	.
Cn1cc(C(=O)NCN2CCCCC2)c2ccccc21	-14.9	1	1.1	3.1	-8.6	16.5
COc1ccc(CCNC(=O)c2c(-c3ccccc3)noc2C)cc1OC	.	0.1	0.1	89.7*	85.6*	.
CC(C)c1cc(C(N)=O)c(NC(=O)C2CCC2)s1	-5.2	0.4	0.5	56.9*	54.6*	7.6
CCCCn1nnnc1SCC(=O)NNC(=O)C1CCCCC1	7.5	0.9	0.9	9.6	5.6	-7.0
N#Cc1sc2nc(-c3cccs3)cc(-c3ccc(Cl)cc3)c2c1N	-4.7	0.8	0.8	18.9	17.2	4.7
SMILES	sEH inh	CYP2C19 activ	CYP2C9 activ	CYP2C19 inhib	CYP2C9 inhib	sEH activator
COc1ccc(C(=O)N2c3ccccc3C(=O)OC2c2ccc3c(c2)OCO3)cc1 (stereo not drawn)	-4.7	0.2	0.2	83.3*	80.9*	3.8
O=C(Nc1ccc(S(=O)(=O)N2CCN(Cc3ccccc3)CC2)cc1)c1cnccn1	1.9	0.7	0.5	28.7	51.6*	-0.9
CN1CCN(c2ccc([N+](=O)[O-])cc2/C=N/NC(=O)c2ccc(F)cc2)CC1	-3.8	0.4	0.4	64.4*	57.6*	5.8
c1ccc(CC2CCN(c3nc(N4CCOCC4)nc(N4CCOCC4)n3)CC2)cc1	-5.4	.	.	.	.	8.0
Cc1ccccc1-n1c(Cn2c(=O)sc3ccccc32)nnc1SCC(=O)NCC1CCCO1 (stereo not drawn)	-8.7	0.9	0.5	14.9	50.3*	5.8
O=C(Nc1ccc2c(c1)oc1ccccc12)C1CC1	-2.1	0.9	1	6.5	-0.3	1.6
COc1cc2c(cc1OC)C(C(=O)Nc1ccc3c(c1)OCCO3)C(c1cccnc1)N(C)C2=O (stereo not drawn)	4.0	1	0.5	3.3	54.1*	-4.4
COc1ccc(-n2c(SCC(=O)Nc3ccccc3)nc3c(c2=O)SCC3)cc1	-5.2	0.6	0.7	42.3	32.9	9.0
CCOC(=O)C1CCN(C(=O)CN(c2ccc(OC)cc2)S(=O)(=O)c2c(C)nn(C)c2C)CC1	.	0.7	0.5	31.3	48.7	.
COc1cc(NC(=O)C2COc3ccccc3O2)c(OC)cc1Cl (stereo not drawn)	-11.4	0.1	0.2	86.0*	84.0*	11.0
CCOC(=O)c1cnc(SCC(=O)NCc2cccs2)nc1N	.	0.2	0.1	79.6*	93.2*	.
Cc1ccc(C(=O)OCc2cc3ccccc3[nH]c2=O)cc1	-12.5	0.9	0.8	14.4	18.8	11.0
CCCCOCCCNC(=O)/C=C/c1ccccc1Cl	38.7	.	.	.	.	-39.4
O=C(NCc1ccco1)NCC(F)(F)F	-8.6	0.9	1.1	8.1	-8.8	7.8
COC(=O)c1cc(NC(=O)c2nccnc2C(=O)O)cc(C(=O)OC)c1	10.3	1.2	1	-18.9	1.7	-8.8
COc1cccc(-n2c(SCC#N)nnc2-c2cnccn2)c1	-0.9	1.1	1.2	-10.4	-16.2	-0.4
COC(=O)CSC1=C(C#N)C(c2ccccc2)CC(=O)N1 (stereo not drawn)	-8.2	0.6	0.7	35.9	28.1	7.3
CNC(=S)Nc1ccc(Nc2ccccc2)cc1	2.9	0.6	0.6	42.9	39.7	-2.8
Cc1nn(-c2ccccc2)c2sc(C(=O)NNC(=O)COc3ccccc3)cc12	-1.3	1	0.7	1.8	32.4	4.2
COC(=O)c1sc(=S)n(-c2cccc(Cl)c2)c1N	.	0.9	0.9	13.8	8.8	.
CC(NC(=O)c1ccc(CS(=O)(=O)c2cccc(C(F)(F)F)c2)o1)c1ccc2c(c1)OCCO2 (stereo not drawn)	1.9	0.4	0.4	63.7*	62.4*	-4.7
CCCN(CCO)Cc1ccc2ccccc2c1	8.5	0.5	1	51.6*	3.6	-5.6
COc1ccc(-c2ncncc2-c2csc(C)n2)c(O)c1	0.2	0.1	0.5	88.9*	48.6	-0.8
COC(=O)C(CCSC)NC(=O)c1cccc([N+](=O)[O-])c1 (stereo not drawn)	0.7	0.8	0.9	24.9	9.9	-2.7
Cc1ccc(C(=O)/C=C/c2ccc(-c3ccccc3[N+](=O)[O-])o2)cc1	9.4	0.7	0.4	29.4	57.6*	-11.2
C/C(=N\NC(=S)Nc1ccc(F)cc1)C1CC1	4.7	0.3	0.4	69.1*	57.0*	-3.1
Cc1cc(C)cc(OCC(=O)OCC(=O)NCc2ccco2)c1	-4.3	0.7	1.5	34.5	-48.1	7.2
Cc1ccc(NC(=O)COc2ccc(/C=C3/SC(=Nc4ccccc4)N(Cc4cccnc4)C3=O)cc2)cc1	32.3	1	0.5	2.6	53.1*	-31.4
COC(=O)C1=C(C)Nc2c(c(=O)n(C)c(=O)n2C)C1c1cccs1 (stereo not drawn)	-11.3	0.2	0.3	83.4*	72.7*	12.6
CCn1c(NC(=O)Nc2ccccc2OC)nc2ccccc21	.	0.9	1	12.9	0.5	.
